# IMPase Li cell = IMPase inhibition in cells with lithium potentiation. Potency, µM (highest dose often 59.4 µM), without a hit: at the top dose activity, negative = IMPase inhibition, most hits filed as inhibitors. 210,000 tested, 0.35% active. CHO-M1 cells, IP1 TR-FRET (IP-One), carbachol + lithium. AID 1457;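 note: IP1 builds up when IMPase is blocked and the TR-FRET signal falls; potency is the fitted concentration of half-maximal effect; plate controls were basal vehicle for no effect and high inhibitor control for full effect; nearly all actives have a fitted effect of over 50% in size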
#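 Readout is a homogeneous TR-FRET IP1 immunoassay (Ex 320, Em 665 and 620), where raised cytosolic IP1 lowers signal. Cells were CHO-M1 treated 30 min at 37C with test compounds plus a little lithium; AC50 values came from Hill-equation fitting.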
# ALDH1A1 inh = ALDH1A1 (human) enzyme inhibition; P00352; Purified ALDH1A1, NADH fluorescence, propionaldehyde substrate; Potency, µM (top dose mostly 75.3 µM), inactives show top-dose activity, negative = inhibition, usual class: inhibitors; 220,000 tested, 7.3% active; AID 1030; active = well fitted inhibition curve with a large enough effect, not every such curve was filed as active; inconclusive = small, poorly fitted or top-dose-only effect, or another doubt; inactive = no such curve, though single readings can be large or run the other way;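 note: potency is the fitted concentration of half-maximal effect; plate controls were no enzyme wells and a reference inhibitor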
# Target sequence (P00352 whole entry, looked up): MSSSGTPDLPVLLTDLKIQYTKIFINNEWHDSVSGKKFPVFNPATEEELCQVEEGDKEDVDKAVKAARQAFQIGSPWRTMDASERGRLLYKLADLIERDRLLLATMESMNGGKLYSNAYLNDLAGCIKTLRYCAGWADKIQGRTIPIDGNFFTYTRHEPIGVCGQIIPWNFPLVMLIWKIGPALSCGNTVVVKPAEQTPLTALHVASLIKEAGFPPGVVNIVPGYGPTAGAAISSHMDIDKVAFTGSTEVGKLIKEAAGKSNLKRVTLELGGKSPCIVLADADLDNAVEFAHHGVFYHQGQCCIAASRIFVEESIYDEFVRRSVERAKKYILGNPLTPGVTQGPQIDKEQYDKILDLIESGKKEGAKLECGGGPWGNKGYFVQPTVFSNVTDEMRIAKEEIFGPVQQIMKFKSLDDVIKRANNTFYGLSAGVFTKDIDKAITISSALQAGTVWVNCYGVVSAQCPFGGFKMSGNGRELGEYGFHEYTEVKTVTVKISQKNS
# HttQ103 aggreg = inhibitors of mutant huntingtin aggregate formation in PC12 cells. PC12 HttQ103-GFP aggregates, Acumen cytometry, 40 h. Potency, µM (highest dose often 46.1 µM), without a hit: at the highest dose activity change, negative = inhibition, usual class: inhibitors. 220,000 tested, 1.1% active; note: potency is the fitted concentration of half-maximal effect; % is set by controls: 0 for no effect and ±100 for the full control effect; nearly all actives have a fitted effect of over 60% in size
#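 PC12 cells stably carrying ecdysone-inducible HTT exon 1 Q103–GFP were induced with tebufenozide (100 nM final) and treated with library compounds in titration. GFP aggregates in lysates were counted by laser scanning cytometry.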
# HPGD inh = inhibitors of human 15-hydroxyprostaglandin dehydrogenase (HPGD). purified HPGD, NADH fluorescence kinetic, PGE2 substrate. AID 894. Potency, µM, for the others: at the top dose activity change, negative = inhibition, actives largely listed as inhibitors. 150,000 tested, 4.3% active. P15428; active = well fitted inhibition curve with a large enough effect, not every such curve was filed as active; inconclusive = small, poorly fitted or top-dose-only effect, or another doubt; inactive = no such curve, though single readings can be large or run the other way; note: potency is the fitted concentration of half-maximal effect; % is set by controls: 0 for no effect and ±100 for the full control effect
#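 20 nM HPGD preincubated 15 min at room temperature with compound in 50 mM Tris-HCl pH 8, 0.01% Tween 20. Started with 1 mM NAD+ and 30 uM prostaglandin E2; NADH fluorescence (360/450 nm) read 5 times over 30-s intervals, last minus first.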
# HTT cytoprotect = cytoprotection in Huntington HTT-Q103 PC12 cell model; PC12 HTT-Q103 induced, cytoprotection, ATP luminescence, 40 h; Potency, µM (highest dose often 56.4 µM), for the others: cytoprotection (ATP increase), most hits filed as activators; 230,000 tested, 0.14% active; note: potency is the fitted concentration of half-maximal effect; % of control where 0% means no effect; nearly all actives have a fitted effect of over 45% in size
#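 ATP quantification (ATPlite) reports survival of PC12 cells in which tebufenozide, 100 nM final, switches on Htt exon 1 with 103 glutamines linked to GFP; compounds are titrated.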
# IMPase cell inh = membrane-permeable compound that blocks inositol monophosphatase; 120,000 tested, under 10 active; CHO-M1 cells, IP1 accumulation, HTRF TR-FRET ratio; inhibition (IP1 accumulation), % at 46.1 µM; P97697; active = well fitted curve in the direction sought with a large enough effect in the signal ratio, not every such curve was filed as active; inconclusive = small, poorly fitted or top-dose-only effect, or a change in a side signal; inactive = no such curve, though single readings can be large or run the other way; the % refers to the signal ratio;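 note: cells stimulated with carbachol in lithium chloride buffer; plate controls were DMSO basal wells for no effect and reference inhibitor wells for full effect; higher means more IMPase inhibition seen as more IP1 and lower FRET ratio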
#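 CHO-M1, 2000 cells/well, cultured 16–30 h; cpd up to 46 uM; carbachol (50 uM solution, stimulation buffer w/ 50 mM LiCl, pH 7.4), 30 min 37C; IP-One TR-FRET, 10 min RT; Ex 320/Em 665, 620; Hill-fit AC50.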
# * = called active by the depositor; ? = inconclusive; · = not tested or not shown; ! = not confirmed by another sample; [ ] = another dose, or the depositor's remark. Compounds with a hit are over-represented: about 9.4% of the library has one in this group of screens. Unless noted, calls come from the whole dose curve; as a rule, active = well fitted curve in the direction sought with a large enough effect; inconclusive = small, poorly fitted or top-dose-only effect, or another doubt; inactive = no such curve, though single readings can be large; an effect the other way counts as inactive or inconclusive.
SMILES,IMPase Li cell,ALDH1A1 inh,HttQ103 aggreg,HPGD inh,HTT cytoprotect,IMPase cell inh
O=C(CO/N=C/c1ccccc1OC(F)F)NCc1ccco1,·,·,1.6%[9.22 µM],·,9.8%[10 µM],·
O=C(NCc1cccc(C(F)(F)F)c1)C1CC(c2ccccc2C(F)(F)F)=NO1 (stereo not drawn),·,·,?,·,-95.2%[10 µM],·
Cc1ccc(CN2C(=O)C3CCCN3c3ccc(C#N)cc32)cc1 (stereo not drawn),-5.8%[38.3 µM],?,21.1%,?,-2.9%,?
c1ccc(-c2cnc(CSc3ncnc4sccc34)o2)cc1,3.2%,0.8%,-18.3%,3.16µM*,-14.5%[10 µM],7.8
COC(=O)NC(CC(C)=O)c1cccc(C)c1 (stereo not drawn),·,1.9%[13.5 µM],·,·,-7.1%[10 µM],·
CN(C1=C(NC(=O)c2ccccc2)C(=O)c2ccccc2C1=O)C1CCS(=O)(=O)C1 (stereo not drawn),25.1%,?,22.4µM*,-27.3%,-9.2%[10 µM],·
Nc1ncn([C@@H]2O[C@H](CO)[C@@H](O)[C@H]2O)c(=O)n1,1.9%,22.4µM*!,12.6µM*,-8.1%,-111.4%,1.5
COC(=O)[C@H]1C[C@@H]1[C@H](NS(=O)(=O)c1ccc(-c2ccccc2)cc1)c1ccccc1,0.5%,-2.1%,·,-11.6%,10.3%,·
COC(=O)[C@@H]1C[C@@]2(O)[C@H](O)[C@H](O)[C@H](O)C[C@H]2N1Cc1ccc(N2CCN(C)CC2)cc1,-5.0%,22.4µM*,·,-16.8%,-27.2%,·
O=C(NCCN1C(=O)C2C3C=CC(C3)C2C1=O)Nc1ccccc1 (stereo not drawn),-5.4%[38.3 µM],12.6µM*,-0.5%,-13.4%,-28.0%,-5.0
COc1ccc(OC)c(NC(=O)CCc2nc(-c3ccc(C)cc3)no2)c1,·,·,·,·,·,0.6
O=C(CSc1nnc(CNC(=O)c2c(F)cccc2Cl)o1)Nc1cccc(F)c1,·,·,·,·,·,3.7
O=C1c2ccccc2C(=O)N1CC#CCN1CCN(C(c2ccccc2)c2ccccc2)CC1,49.7%[38.3 µM],15.8µM*,4.7%,-10.7%,32.3%,17.9
CCn1c(CCCCc2n[nH]c(=S)n2CC)n[nH]c1=S,1.3%,6.9%,42.3%,·,0.5%,·
CCNc1ncc2nc(-c3cccs3)c(=O)n(-c3ccccc3)c2n1,-13.7%,?,·,·,5.0%,·
COCC(=O)N1CCC2(CC1)CCN(C(=O)Nc1cccc(C#N)c1)CC2,-6.8%,15.8%,·,-6.3%,14.1%,·
COC(=O)c1ccc(NC(=O)C2CC(=O)OC2c2ccccc2)cc1 (stereo not drawn),·,·,-11.9%[9.22 µM],·,2.0%[10 µM],·
